Data reported in PubChem BioAssay (NCI).
About 79,000 compounds went through this panel and 15% of them were active in at least one assay; those are over-represented in the sample as a whole. Rule as the data show it: active = growth inhibition above about 70%; inactive = the rest.

What was measured:
[1] = NCI Yeast Anticancer Drug Screen. Data for the rad50 strain (AID 155);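 also: 0% = growth of vehicle-only cultures of the same strain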; settings: S. cerevisiae rad50 strain growth inhibition; at 50.0 µM; hits give high values
Method in brief: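 Growth of the mutant yeast was measured after compound exposure and referenced to vehicle-treated cultures.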

[2] = NCI Yeast Anticancer Drug Screen. Data for the mec2-1 strain (AID 157); settings: S. cerevisiae mec2-1 strain, at 50.0 µM, hits give high values
Method in brief: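 Mutant yeast (mec2-1) grown with compound; growth inhibition relative to vehicle control reported.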

[3] = NCI Yeast Anticancer Drug Screen. Data for the sgs1 mgt1 strain (AID 161);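 also: 0% = growth of cultures given vehicle only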; settings: S. cerevisiae sgs1 mgt1 strain, at 50.0 µM, hits give high values
Method in brief: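 Yeast cells carrying a defined DNA-repair defect were exposed to test compounds. Growth inhibition was measured relative to vehicle-treated controls.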

[4] = NCI Yeast Anticancer Drug Screen. Data for the cln2 rad14 strain (AID 165);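 also: 0% = growth equal to vehicle treated cultures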; settings: S. cerevisiae cln2 rad14 strain, at 50.0 µM, hits give high values
Method in brief: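 Readout is yeast growth inhibition versus vehicle-treated controls, using a strain with cln2 and rad14 alterations exposed to compound.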

[5] = NCI Yeast Anticancer Drug Screen. Data for the bub3 strain (AID 167); settings: S. cerevisiae bub3 mutant strain, at 50.0 µM, hits give high values
Method in brief: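 Whole-cell yeast assay. The mutant strain was incubated with compounds, and growth inhibition was determined by comparison with vehicle-treated cells.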

[6] = NCI Yeast Anticancer Drug Screen. Data for the mlh1 rad18 strain (AID 175); settings: S. cerevisiae mlh1 rad18 strain growth inhibition; at 50.0 µM; hits give high values
Method in brief: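 Genetically defined yeast (DNA repair-deficient) exposed to compounds; growth inhibition determined relative to vehicle.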

Measured: growth inhibition

COc1cc2c(cc1OC)[C@H]1Cc3cc(OC)c(OC)cc3[C@@H](C2)N1C(C)=O
inactive: [1] -2.1% | [2] -11.2% | [3] -16.6% | [4] 22.6% | [5] 20.9% | [6] -3.6%

C=C(C)C(C)(C)/C(C)=N\Nc1ccc([N+](=O)[O-])cc1[N+](=O)[O-]
inactive: [1] -0.15% | [2] -7.6% | [3] 6.2% | [4] -23.5% | [5] -0.15% | [6] -8.75%

CCCCCCCCOC(=O)C(C)OC(C)=O (stereo unspecified)
inactive: [1] 17.2% | [2] 2.05% | [3] 2.3% | [4] 13.8% | [5] 12.3% | [6] 12.1%

Ic1ccc(-c2ccccc2)cc1
inactive: [1] -2.95% | [2] -7.7% | [3] 12.1% | [4] -57.7% | [5] 34% | [6] 29.7%

Clc1cc2nc(C3CCCO3)[nH]c2cc1Cl (stereo unspecified)
inactive: [1] 24.3% | [2] 2.15% | [3] 29.5% | [4] 5% | [5] 19.9% | [6] 55.2%

CCCCOc1ccc(/C=C/C(=O)OCC(CC)CCCC)cc1 (stereo unspecified)
inactive: [1] -10.2% | [2] -6.2% | [3] 12.4% | [4] -63.4% | [5] 12.2% | [6] -9.05%

C1=C(c2ccccc2)C(c2ccccc2)=C(c2ccccc2)C(c2ccccc2)C(c2ccccc2)=N1 (stereo unspecified)
inactive: [1] 2.75% | [2] 10.2% | [3] -2.95% | [4] 21.4% | [5] -2.5% | [6] 8.55%

C/C(=N/O)c1ccc(O)cc1O
inactive: [1] -16.7% | [2] -1.2% | [3] 3.65% | [4] -8.6% | [5] 5.15% | [6] 13.8%

CC(O)CNC(=O)C(C)Oc1ccc(OCC2CCCCC2)cc1 (stereo unspecified)
inactive: [1] -2.8% | [2] -12.9% | [3] 6.65% | [4] -9.7% | [5] -53.7% | [6] -15.9%

O=C1C=C(Sc2ccccc2)c2nccc3c2c1nc1ccccc13
inactive: [1] 34.9% | [2] 7.6% | [3] 20.4% | [4] 6.55% | [5] 20.1% | [6] 30%

O=c1ccn(-c2ccccn2)c(=O)n1-c1ccccn1
inactive: [1] 18.9% | [2] -15.9% | [3] 2.95% | [4] 24.3% | [5] -6.35% | [6] -31.8%

CCC(c1ccc(Cl)cc1)N(CC)c1ccccn1 (stereo unspecified)
inactive: [1] 7% | [2] -0.4% | [3] 16.6% | [4] -52.4% | [5] 3.5% | [6] -30.2%

CNc1ccc(C(=O)N(C(=O)NC2CCCCC2)C2CCCCC2)cc1
inactive: [1] -6.65% | [2] -5.6% | [3] 4.7% | [4] -6.85% | [5] -1.95% | [6] 5.15%

O=C([O-])c1ccc2c(c1)-c1nc-2nc2[n-]c(nc3nc(nc4[n-]c(n1)c1ccc(C(=O)[O-])cc41)-c1cc(C(=O)[O-])ccc1-3)c1ccc(C(=O)[O-])cc21.[Fe+2]
inactive: [1] -1.2% | [2] -0.5% | [3] -13.6% | [4] 3.65% | [5] 7.5% | [6] -1.75%

COC(=O)N/N=C(/Cc1occc(=O)c1O)C(=O)Nc1ccc([N+](=O)[O-])cc1[N+](=O)[O-]
inactive: [1] -11.1% | [2] -12.9% | [3] -26.4% | [4] 3.3% | [5] 5.25% | [6] 8.1%

CC(=O)OCC1OC(OC(C)=O)C(Nc2ncnc3nc[nH]c23)C(OC(C)=O)C1OC(C)=O (stereo unspecified)
inactive: [1] 28.1% | [2] 23.9% | [3] 49.9% | [4] 11.6% | [5] 16.5% | [6] 37.8%

O=C(N/N=C\c1ccc(Cl)cc1Cl)C1CC1
inactive: [1] -19.8% | [2] -3.8% | [3] -7.6% | [4] -19.2% | [5] -19.3% | [6] -24.9%

O=C1C(SCCO)=C(SCCO)C(=O)c2[nH]cnc21
inactive: [1] 13.8% | [2] -10.4% | [3] 6.5% | [4] -0.85% | [5] 6.8% | [6] 4.15%

COC(=O)C1C2C=CC(C2)N1[C@@H](C)c1ccccc1 (stereo partly specified)
inactive: [1] 8.55% | [2] -28.3% | [3] -40.1% | [4] -5.6% | [5] -28% | [6] -21.4%

O=[N+]([O-])c1ccc(Cl)c(F)c1Cl
inactive: [1] -13% | [2] -17.1% | [3] -0.2% | [4] 5.15% | [5] -3.9% | [6] -12.2%

COc1ccc2ccccc2c1I
inactive: [1] 18.4% | [2] 1.4% | [3] 2.75% | [4] 10.7% | [5] 23.6% | [6] 9.45%

CC(C)N(CC(=O)NC(=O)c1ccccc1)C(C)C
inactive: [1] -2.85% | [2] -6.45% | [3] -3.55% | [4] -32.9% | [5] 0.05% | [6] -2.6%

COc1ccc(C2CCCCCC2OS(=O)(=O)c2ccc(C)cc2)c(OC)c1OC (stereo unspecified)
inactive: [1] 1.75% | [2] -4.55% | [3] -7.15% | [4] -14.8% | [5] 8.45% | [6] -9%

O=c1[nH]c(=O)n(C2OC(CO)C(O)C2O)cc1NN=NCc1ccccc1 (stereo unspecified)
inactive: [1] -10.1% | [2] -13.7% | [3] -11.2% | [4] 4.9% | [5] -4.5% | [6] -10.9%

CC(NC(=O)c1cnc2ccccc2n1)C(=O)O (stereo unspecified)
inactive: [1] -19.4% | [2] -24.4% | [3] -29.8% | [4] -16.4% | [5] 4.05% | [6] -24.8%

CCOc1ncc(C[n+]2csc(CCO)c2C)c(N)n1
inactive: [1] -4.95% | [2] -8.7% | [3] 8.25% | [4] 0.8% | [5] -19.9% | [6] -5.35%

C=C[C@]1(C)C[C@@H](OC(=O)CO)[C@@]2(C)[C@H](C)CC[C@]3(CCC(=O)[C@H]32)[C@@H](C)[C@@H]1O
inactive: [1] -28.6% | [2] -23.3% | [3] 14.3% | [4] 30.2% | [5] -49.4% | [6] -2.15%

C=CCCCCCCCCCO
inactive: [1] -9.2% | [2] -11% | [3] -1.9% | [4] 10.8% | [5] -18.4% | [6] -1.8%

O=C(OCC1CCCO1)c1ccccc1 (stereo unspecified)
inactive: [1] 8.4% | [2] 13.2% | [3] -15.3% | [4] -18.4% | [5] -8.75% | [6] -11%

CC(c1ccc2ccc3cccc4ccc1c2c34)C(C(=O)O)C(=O)O (stereo unspecified)
inactive: [1] -0.85% | [2] -15.8% | [3] 8.6% | [4] -7.15% | [5] 0.75% | [6] 5.7%

O=C(N=Nc1c(O)[nH]c2c(Cl)cc(Cl)cc12)c1ccccc1O
inactive: [1] -1.1% | [2] -0.55% | [3] -9.5% | [4] 12.5% | [5] -8.95% | [6] 3.85%

Cc1cc(C)c(CN(C)C)c(CC(O)c2ccccc2)c1 (stereo unspecified)
inactive: [1] 10.8% | [2] -5.95% | [3] 7.4% | [4] -15% | [5] 3.45% | [6] -1.95%

Cc1ccc(NC(=S)SCc2ccc(Cl)c(Cl)c2)cc1Br
inactive: [1] 29.3% | [2] -6.45% | [3] 10.2% | [4] 15% | [5] 0.3% | [6] 13.8%

CC(=O)C[n+]1ccccc1Oc1ccccc1
inactive: [1] 5.9% | [2] 4.15% | [3] 4.25% | [4] 11.2% | [5] 12.8% | [6] 3.75%

Cc1ccc([N+](=O)[O-])cc1NC(=O)Nc1cccc(Cl)c1Cl
inactive: [1] 3.55% | [2] 2.95% | [3] 9.8% | [4] 9% | [5] 18.1% | [6] 11.1%

OC1Cn2cc(Br)c[n+]2C1 (stereo unspecified)
inactive: [1] 8.3% | [2] -5.5% | [3] -21.5% | [4] 1.2% | [5] -2% | [6] -13.6%

CC(C)OC(CCCl)c1ccccc1 (stereo unspecified)
inactive: [1] -6.4% | [2] -45.5% | [3] -4.85% | [4] 5.6% | [5] -23.7% | [6] 3.1%

O=C1C=C(O)C(=C/C=C/C=C/c2c(O)cc(O)cc2O)C(O)=C1
inactive: [1] -12.4% | [2] -13.6% | [3] -2.65% | [4] 10.2% | [5] 6.65% | [6] -5.7%

CC(C)CC(NC(=O)C(CS)NC(=O)CN1C(=O)CCC1=O)C(N)=O (stereo unspecified)
inactive: [1] 15.1% | [2] -2.5% | [3] 4.65% | [4] -17.1% | [5] 13.3% | [6] 19.8%

CCCCCCCCNC(C(=O)c1ccccc1)c1ccccc1 (stereo unspecified)
inactive: [1] 10.1% | [2] 11.7% | [3] 16% | [4] 14% | [5] 14.2% | [6] 26.8%

CCOC(=O)/C=C(\N=P(c1ccccc1)(c1ccccc1)c1ccccc1)C(F)(F)C(F)(F)C(F)(F)C(F)(F)C(F)(F)F
inactive: [1] 19.4% | [2] 4% | [3] 32.4% | [4] 18.4% | [5] 20.2% | [6] 45.2%
